Jurkat NFkB inh: inhibitors of the PMA/ionomycin-induced NF-kB reporter in Jurkat cells | 330,000 compounds, 0.53% hits | PMA/ionomycin-induced NF-kB luciferase reporter, luminescence | inhibition, % at 4 µM; in the data active = inhibition above about 50%
H9c2 TAG inh: inhibitors of triacylglycerol accumulation; H9c2 cells, Nile Red lipid (TAG) fluorescence; cells loaded with 200 µM oleic acid; inhibition, % at 12.5 µM; 230,000 compounds, 0.66% hits;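 active = pattern-corrected inhibition of lipid staining of at least 50% with the nuclear-stain viability signal not falling by more than 50%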
Shn3 3UTR inh: inhibitors of Schnurri-3 3'UTR reporter in osteoblasts | inhibition, % at 12.5 µM | AID 588674 | Clone20 osteoblast Shn3 3'UTR firefly luciferase, 24 h | 360,000 compounds, 0.52% hits;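 active = mean inhibition of at least 75% with every replicate also reaching 75%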
Gli-Sufu block: Gli-Sufu pathway antagonism; AID 588413; inhibition, % at 5 µM; 340,000 compounds, 0.74% hits; Sufu-KO-LIGHT fibroblasts, Gli luciferase reporter luminescence;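 active = inhibition above about 55%, limit read from the data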
697 NFkB inh: lowers PMA/ionomycin-induced NF-kB signal in 697 B cells; 697 B-cell NF-kB luciferase reporter, 16 h; inhibition, % at 4 µM; 330,000 compounds, 0.33% hits; AID 435022; in the data active = inhibition above about 35%
aSyn UTR inh: 5' untranslated region of α-synuclein, MLPCN primary screen; alpha-synuclein 5'UTR reporter, inhibitor activity; inhibition, % (tested at 7.5 µM); 300,000 compounds, 0.82% hits; in the data active = inhibition above about 60%;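 note: H4 neuroglioblastoma cells stably carrying SNCA 5'UTR luciferase fusion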
697 NFkB conf: lowers PMA/ionomycin-induced NF-kB signal in 697 B cells. 2,000 compounds, 35% hits. 697 B-cell NF-kB luciferase, 16 h. shares compounds with 697 NFkB inh. AID 449746. inhibition, % at 4 µM; in the data active = inhibition mostly above about 28%, no sharp cut-off; inactive = mostly below about 22%
A number is an active result; i = inactive; ? = inconclusive; nt = not tested or not shown. An excerpt weighted towards active compounds, which were near 2.3% of everything screened.

SMILES	Jurkat NFkB inh	H9c2 TAG inh	Shn3 3UTR inh	Gli-Sufu block	697 NFkB inh	aSyn UTR inh	697 NFkB conf
Cn1c(SCC(=O)NNC(=S)Nc2ccccc2)nnc1-c1ccncc1	i	nt	nt	nt	i	i	nt
Cc1cccc(N2CCN(C(=O)COc3noc4nc(C)cc(C)c34)CC2C)c1 (stereo not drawn)	nt	i	i	nt	nt	nt	nt
CCC(=O)OCCn1c(Br)nc2c1c(=O)[nH]c(=O)n2C	i	i	i	i	i	i	nt
CCN(CC)c1ccc(/C=N/Nc2ccc(C)cc2)c(O)c1	nt	nt	i	i	nt	nt	nt
CCCC(=O)c1cc2c(cc1NC(=O)CC)OCCO2	i	nt	i	i	i	i	nt
Cc1ccc(N=Nc2c(=O)[nH]n3c(C)cc(C)nc23)cc1	i	i	i	i	i	i	nt
CCC(=O)N1c2ccccc2[C@@H](N(C(C)=O)c2ccccc2)C[C@H]1C	i	i	i	i	50.6	i	37.9
ClCc1nnc(-c2ccccc2)o1	i	i	i	i	35.4	i	29.4
Cc1ccc(C)c(-n2nnnc2Sc2nnnn2-c2ccccc2)c1	i	i	i	i	35.0	i	33.2
COc1ccc(-n2nnnc2S(=O)(=O)CC(=O)N2CCCCC2)cc1	i	i	92	i	39	nt	60
CC1CN(c2ccccc2)CCN1Cc1nc(Cc2ccccc2)no1 (stereo not drawn)	i	i	i	i	i	i	nt
CC(C)c1onc(C(=O)Nc2sc3c(c2C#N)CCC3)c1[N+](=O)[O-]	i	i	i	i	i	i	nt
O=C(CNC(=O)c1ccccc1)NCCO	i	i	i	i	i	i	nt
CC1=CCP(=O)(c2ccccc2)C1 (stereo not drawn)	i	nt	i	i	i	i	nt
COc1ccccc1NC(=S)N1CCNC(=O)C1CC(=O)Nc1cccc(C)c1 (stereo not drawn)	i	i	i	i	37.5	i	i
CC1CCN(c2cc(N3CCN(C(=O)c4ccc(F)c(F)c4)CC3)c([N+](=O)[O-])cc2F)CC1	i	i	i	i	38	i	i
CCCCOC(=O)c1ccc(NC(=O)CSCc2n[nH]c(=O)[nH]2)cc1	i	i	i	i	i	i	nt
CCn1c2ccccc2c2cc([N+](=O)[O-])ccc21	i	i	i	i	i	i	nt
Cc1cc(OCC(=O)Nc2ccc(CN3CCOCC3)cc2)c2c(C)c(C)c(=O)oc2c1	i	nt	i	i	38.4	i	i
COc1ccc(CC(=O)NCCc2ccc(S(N)(=O)=O)cc2)cc1	i	nt	i	i	i	i	nt
Cc1ccc2c(c1)N(C(=O)CCC(=O)N1CCOCC1)CC(C)O2 (stereo not drawn)	i	i	i	i	i	i	nt
COC(=O)[C@@]12OC[C@]34[C@H]([C@@H](O)[C@@H]1O)[C@@]1(C)C(=O)C(O[C@@H]5OC(CO)[C@@H](O)[C@@H](O)[C@@H]5O)=C[C@@H](C)[C@@H]1C[C@H]3OC(=O)[C@H](OC(=O)/C=C(\C)C(C)(C)OC(C)=O)[C@@H]24 (stereo partly drawn)	i	nt	nt	i	44.4	nt	80.2
Cc1cccc(N(CC(=O)NC(C)(C)C)C(=O)CCC(=O)Nc2nccs2)c1	i	nt	i	i	i	i	nt
O=C(/C=C/c1cccc(F)c1)OCC(=O)N1CCCc2ccccc21	i	i	i	i	i	i	nt
O=C(c1csc2c1CCCC2)N1CCN(c2ncccn2)CC1	i	nt	i	i	i	i	nt
SMILES	Jurkat NFkB inh	H9c2 TAG inh	Shn3 3UTR inh	Gli-Sufu block	697 NFkB inh	aSyn UTR inh	697 NFkB conf
Cc1nc2ccc(Cl)cc2c(-c2ccccc2)c1C(=O)N(C)C	i	nt	i	i	i	i	nt
CCc1sc(C(=O)Nc2cccc(-n3cnnn3)c2)cc1C	i	i	i	i	36.9	nt	39.2
COc1ccc(Cc2ccccc2C(=O)O)cc1	nt	i	i	i	nt	nt	nt
Cc1cccc(NC(=O)C2CCN(S(=O)(=O)c3cccs3)CC2)n1	i	nt	i	i	i	i	nt
CCOc1ccc(-c2cc(CCCC(=O)NCCc3ccc(OC)c(OC)c3OC)no2)cc1	i	nt	i	i	37.0	?	i
O=C(Nc1nc2ccccc2[nH]1)c1ccc(Cl)cc1	i	nt	i	i	i	65.9	i
CCOc1ccc(-c2nnc(SCC(=O)NC3CC3)o2)cc1	i	i	i	i	60	nt	56

Assay outcomes from PubChem BioAssay.
